From PubChem BioAssay (NCATS)
Records with an inconclusive call do not appear. Calls of active or inactive are those of the source. Unless noted, calls come from the whole dose curve; as a rule, active = well fitted curve in the direction sought with a large enough effect; inconclusive = small, poorly fitted or top-dose-only effect, or another doubt; inactive = no such curve, though single readings can be large; an effect the other way counts as inactive or inconclusive.

What was measured:
[1] = S16 Schwann cell viability assay (CellTiter-Glo assay) (AID 624031);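 note: cellular ATP luminescence as a viability measure; nearly all actives have a fitted effect of over 70% in size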
In short: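 Native S16 rat Schwann cells in DMEM/10% FBS without phenol red were incubated overnight, then exposed to compounds for 24 h at 37 °C/5% CO2. Viability was read as ATP luminescence (CellTiter-Glo), normalized to no-cell wells and DMSO (0%).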

[2] = S16 Schwann cell PMP22 intronic element beta-lactamase assay (AID 624044; calls by dose curve; note: nearly all actives have a fitted effect of over 15% in size); details: S16 rat Schwann cells, PMP22 element beta-lactamase FRET, 24 h; ratio activity, negative = inhibition: at 38.3 µM (top of the series)
In short: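 Beta-lactamase reporter under a PMP22 intronic regulatory element in stable S16 rat Schwann cells; 24 h compound exposure. 460 nm blue signal normalized between DMSO (0%) and potassium clavulanate, with 535 nm FRET tracking viability; curves classed by r2 and response.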

AA1029 = test: qHTS profiling for inhibitors of Plasmodium falciparum proliferation (AID 504749); note: nearly all actives have a fitted effect of over 60% in size; note: potency is the fitted concentration of half-maximal effect; details: P. falciparum in erythrocytes, SYBR Green DNA, 72 h; series mostly up to 28.7 µM
In short: (§1)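 Each compound contacts P. falciparum-infected red blood cells for 72 h at 37 C; lysis buffer (Tris, EDTA, saponin, Triton X, SYBR Green I) is added and fluorescence measured next morning; values normalized to controls.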

CP203 = test: as above; details: P. falciparum in erythrocytes, SYBR Green DNA, 72 h; series mostly up to 28.7 µM
In short: as §1

CP211 = test: as above; details: P. falciparum in erythrocytes, SYBR Green DNA, 72 h; series mostly up to 28.7 µM
In short: as §1

CP217 = test: as above; details: P. falciparum in erythrocytes, SYBR Green DNA, 72 h; series mostly up to 28.7 µM
In short: as §1

CP250 = test: as above; details: P. falciparum in erythrocytes, SYBR Green DNA, 72 h; series mostly up to 28.7 µM
In short: as §1

CP252 = test: as above; details: P. falciparum in erythrocytes, SYBR Green DNA, 72 h; series mostly up to 28.7 µM
In short: as §1

CP256 = test: as above; details: P. falciparum in erythrocytes, SYBR Green DNA, 72 h; series mostly up to 28.7 µM
In short: as §1

CP260 = test: as above; details: P. falciparum in erythrocytes, SYBR Green DNA, 72 h; series mostly up to 28.7 µM
In short: as §1

CP291 = test: as above; details: P. falciparum in erythrocytes, SYBR Green DNA, 72 h; series mostly up to 28.7 µM
In short: as §1

CP335 = test: as above; details: P. falciparum in erythrocytes, SYBR Green DNA, 72 h; series mostly up to 28.7 µM
In short: as §1

DFO2036 = test: as above; details: P. falciparum in erythrocytes, SYBR Green DNA, 72 h; series mostly up to 28.7 µM
In short: as §1

DIV14 = test: as above; details: P. falciparum in erythrocytes, SYBR Green DNA, 72 h; series mostly up to 28.7 µM
In short: as §1

DIV17 = test: as above; details: P. falciparum in erythrocytes, SYBR Green DNA, 72 h; series mostly up to 28.7 µM
In short: as §1

ICS = test: as above; details: P. falciparum in erythrocytes, SYBR Green DNA, 72 h; series mostly up to 28.7 µM
In short: as §1

N140 = test: as above; details: P. falciparum in erythrocytes, SYBR Green DNA, 72 h; series mostly up to 28.7 µM
In short: as §1

PC26 = test: as above; details: P. falciparum in erythrocytes, SYBR Green DNA, 72 h; series mostly up to 28.7 µM
In short: as §1

SC27B = test: as above; details: P. falciparum in erythrocytes, SYBR Green DNA, 72 h; series mostly up to 28.7 µM
In short: as §1

TAB165 = test: as above; details: P. falciparum in erythrocytes, SYBR Green DNA, 72 h; series mostly up to 28.7 µM
In short: as §1

Measured: Potency

CN1[C@H]2CC(OC(=O)[C@H](CO)c3ccccc3)C[C@H]1[C@H]1O[C@H]12 (some centres not stated)
inactive: all assays above

CO[C@H]1/C=C/O[C@@]2(C)Oc3c(C)c(O)c4c(O)c(c5c(c4c3C2=O)NC2(CCN(CC(C)C)CC2)N=5)=NC(=O)/C(C)=C\C=C\[C@H](C)[C@H](O)[C@@H](C)[C@@H](O)[C@@H](C)[C@H](OC(C)=O)[C@@H]1C
active: AA1029 11.2 µM | CP217 8.91 µM | CP250 7.08 µM | CP252 8.91 µM | CP256 8.91 µM | CP260 8.91 µM | CP335 13.5 µM | DIV14 8.49 µM | DIV17 10.7 µM | ICS 8.91 µM | N140 8.91 µM | PC26 10.7 µM | SC27B 8.91 µM | TAB165 7.94 µM
inactive: [1] | [2] | CP211
